Screening data from PubChem BioAssay.
Pf Dd2 inh = blocks in vitro growth of P. falciparum Dd2; P. falciparum Dd2 growth, SYBR Green, 72 h; Potency, µM (series often up to 28.9 µM), most hits filed as inhibitors; 120,000 compounds, 4.3% hits; AID 1347417; active = well fitted inhibition curve with a large enough effect; also: nearly all actives have a fitted effect of over 65% in size
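Infected erythrocytes (Dd2, 0.3% parasitemia, 2.5% hematocrit final) are added to compound in RPMI-1640/Albumax II medium, grown 72 h at 37C in low oxygen, then lysed with saponin/Triton-X containing SYBR Green and read by fluorescence.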
Hits are given with their value; - = inactive. The sample as a whole holds a higher share of hits than the screen did.

SMILES	Pf Dd2 inh
COc1cccc(-c2n[nH]c3c2CC(=O)N(CC2CCOCC2)C3)c1OC	-
COc1cccc(CNC(=O)NC2CCc3n[nH]c(=O)n3CC2)c1 (stereo unspecified)	-
O=C(NCc1ccco1)C1CC(c2ccccc2)CN(C(=O)c2ccc(F)cc2)C1 (stereo unspecified)	-
Cc1ccc2c(=O)c(C(=O)c3cccc(Cl)c3)cn(CC(=O)NCc3ccc(F)cc3)c2n1	-
COCCOc1ccc2c(n1)CCN(C(=O)c1ccc(OC)cc1OC)C2	-
Cc1cc(C[C@@H]2COC[C@@H]2NC(=O)CCc2n[nH]c(C)n2)on1	-
O=C(c1cccc(Cl)c1)N1CC(CNc2cccnc2)C2(C1)CN(c1ccccc1)C2 (stereo unspecified)	12.6µM
COCC(=O)Nc1ccc(-c2noc([C@@H]3CCCN3CC(C)C)n2)cn1	11µM
c1ccc([C@@H]2CN(Cc3cccnc3)C[C@H]2COc2ccncc2)nc1	-
COC(=O)CNC(=O)c1nc(-c2ccc(Cl)cc2Cl)c2ccccn12	-
CC(C)(C)C(=O)N1CCC2(CC1)CCN(Cc1cccs1)c1ccccc1O2	10µM
Cc1c(C(=O)N2CCCC(CCc3ccc(F)cc3)C2)cnc2cc(=O)[nH]n12 (stereo unspecified)	-
Cc1[nH]cnc1CN1CCNc2cc(Nc3ccccc3)ncc2C1	-
Cc1ccc(C(=O)N2C[C@@H](CO)[C@H](c3ccccn3)C2)c(C)c1	-
COc1ccc(C2CC(=O)c3c([nH]c(C(=O)OCc4ccccc4)c3C)C2)cc1OC (stereo unspecified)	-
COc1cccc(-c2cnc([C@@H]3COCCN3Cc3cnc4ccccc4c3)[nH]2)c1	-
O=C(O)c1ccc(CN2CC[C@@H](c3ccc4ccccc4c3)[C@H](O)C2)cc1	-
Cc1cc2nc3n(c(=O)c2n1CC(=O)N1CCCc2ccccc21)CCCCC3	-
O=C(Nc1ccc2c(c1)CN(Cc1ccccc1F)C(=O)CO2)c1ccc(F)cc1	-
O=C(Cn1c2ncccc2c(=O)n1-c1ccccc1)Nc1ccc(F)c(F)c1	-
CN1CC2(CCN(Cc3cccn3C)CC2)CC1C(=O)N1CCOCC1 (stereo unspecified)	-
CCCNC(=O)N(C1CCOCC1)C1CCN(C(=O)c2ccsc2)CC1	-
Cc1ccc(N2CCN(S(=O)(=O)c3ccc4[nH]c5c(c4c3)CCCCC5)CC2)c(C)c1	-
O=C(Nc1ccc(F)cc1F)C1CCCN1S(=O)(=O)c1cccc2nsnc12 (stereo unspecified)	-
Cc1cccc(C(=O)N2CCC(C(NC(=O)c3ccccc3Cl)C(=O)NCC(C)C)CC2)c1 (stereo unspecified)	-
SMILES	Pf Dd2 inh
CN1c2cc(C(=O)NCc3ccccc3)ccc2C(=O)N2CCCCC21 (stereo unspecified)	-
O=C(O)CCc1ccnc(N2CCCC2)c1	-
COc1ccc2c(C)c(C(=O)N3CCCC3c3c(C)noc3C)oc2c1 (stereo unspecified)	-
COCC(=O)N1CCc2nc(C(C)C)nc(-c3ccc(O)cc3)c2C1	-
COCCN1CC(CO)C2(CCN(C(=O)Cc3ccccc3C)CC2)C1 (stereo unspecified)	-
O=C(NCC1COc2ncncc2C(=O)N1Cc1ccccc1)c1cccs1 (stereo unspecified)	-
CSc1nc(NCCOC(C)=O)c(C#N)c(-c2ccc(C(C)(C)C)cc2)n1	10µM
COc1cc(-c2nc(CN3CCSCC3)c(C)o2)ccc1F	-
CCC(=O)N1CCc2c(C(=O)NCCOC)cccc21	-
C[C@H](C(=O)N1Cc2ccccc2CC2(CCN(Cc3ccncc3)C2)C1)c1ccccc1 (stereo partly specified)	10µM
COCC(=O)N1CCCC(C(=O)NCCc2noc(C3CCCC3)n2)C1 (stereo unspecified)	-
CNC(=O)[C@@H]1C[C@@H](O)CN1C1CCN(C(=O)c2noc(C)c2Cc2c(C)noc2C)CC1	-
COc1ccc(C(=O)Nc2ccc(-c3noc([C@@H]4CCCN4Cc4ccc(F)c(F)c4)n3)cn2)cc1	-
O=C(Cn1ccnc1)N1CCC(N2C(=O)C3(CCCC3)C2c2ccccc2)CC1 (stereo unspecified)	-
COCCNC(=O)c1ccc2c(c1)N(C)C(CC(=O)NC1CCOCC1)CO2 (stereo unspecified)	-
CC1(C)[C@H]2CC[C@@H](CNC(=O)c3ccc(F)cc3)[C@@H]1C2	11µM
COC(=O)[C@@H]1Cc2c([nH]c3ccccc23)[C@H]2C[C@H](NC[C@H]3CCCO3)C[C@@H](c3ccccc3F)N21	-
CCCNC(=O)C1C(c2cccc(NC(=O)c3ccc(C)cc3)c2)OC(=O)N1Cc1ccc(C)cc1 (stereo unspecified)	-
CCn1cc(S(=O)(=O)N2CC(F)(F)C[C@H]2c2nc(C)no2)cn1	-
COc1ccc(C(=O)N2[C@H]3CC[C@@H]2c2cnc(-c4ccc(F)cc4)nc2C3)cc1OC	-
CCOc1ccc(/C=C/C(=O)Nc2sc3c(c2C(=O)OC)CCC3)cc1	-
CC(CCc1ccccc1)NC(=O)CC(c1cccc2c1OCO2)c1c[nH]c2ccccc12 (stereo unspecified)	-
O=C(c1ccccn1)N1CCN(C(=O)c2nnn3c2COC(c2ccc(Cl)cc2)C3)CC1 (stereo unspecified)	-
COc1ccc(CN2CCc3nc(C)nc(-c4ccc(O)cc4)c3C2)cc1	-
CCCCN(CCCC)CCNC(=O)c1cn(CC)c2ccc(S(=O)(=O)N3CCc4ccccc4C3)cc2c1=O	-
SMILES	Pf Dd2 inh
O=C(Cn1c(=O)c2c(n1Cc1ccccc1)CN(Cc1ccccc1)CC2)Nc1cccc(F)c1	-
CCN(CC)S(=O)(=O)c1ccc2oc(C(=O)N(C)Cc3ccccc3)c(C)c2c1	-
COc1ccc(OC)c(C2NC(=O)NC(C)=C2C(=O)Nc2ccc(F)cc2)c1 (stereo unspecified)	-
O=C(c1ccnc(-c2cncnc2)c1)N1CCCC1	-
COc1cc(/C=C(\C#N)c2nc3ccc(C)cc3[nH]2)ccc1OCc1ccc(C)cc1	2.8µM
COc1cc(-c2oc3ccc(C)cc3c(=O)c2O)cc(OC)c1OC	13µM
COc1ccc2nc(C[C@@H]3C[C@@H](C(C)C)[C@H](CNCc4ccccn4)C=C3C)[nH]c2c1	0.631µM
CCCCN1C(=O)c2ccccc2C(C(=O)NCc2cccnc2)C12CCCCC2 (stereo unspecified)	-
COc1ccc(C(=O)N2CCC(N3CC4CC(C3)[C@H]3CCCC(=O)N3C4)CC2)cc1F (stereo partly specified)	-
COc1ccc(C2Cn3nnc(-c4noc(COc5cccc(C)c5)n4)c3CO2)cc1 (stereo unspecified)	10µM
CC(=O)N1CCC(N2C(=O)C3(CCCC3)C2c2scnc2C)CC1 (stereo unspecified)	-
CCc1nnc([C@@H]2CC(F)(F)CN2C(=O)Cn2cccn2)o1	-
COc1ccc2c(c1)CN(Cc1ccc(C(F)(F)F)cc1)CC[C@H]1COC(=O)N21	-
COC(=O)[C@@H]1Cc2c([nH]c3ccccc23)[C@H]2C[C@@H](NCCNC(C)=O)C[C@@H](c3ccccc3)N21	-
O=C1NC2(CCCN(Cc3ccccc3)C2)Oc2ccccc21 (stereo unspecified)	13µM
COc1cccc(NC(=O)c2ccc(N3CC4CC(C3)[C@H]3CCCC(=O)N3C4)nc2)c1 (stereo partly specified)	-
O=C(Nc1ccc(F)cc1)N[C@@H]1C[C@H](CO)[C@@H](O)[C@H]1O	-
COc1ccccc1Cc1nc2ccccc2nc1SCC(=O)N1CCCCC1	-
CN1CCCCC12Cc1ccccc1CN(C(=O)CCCC(=O)O)C2 (stereo unspecified)	-
COc1ccc(/C=C/C(=O)Nc2ccc3nc4c(c(Nc5ccccc5OC)c3c2)CCCC4)cc1	1.3µM
Oc1ccccc1CN1CCNc2cnc(Nc3ccccc3)cc2C1	-
Cc1ccccc1Cn1c(=O)n(CC2CCC(C(=O)N3CCOCC3)CC2)c(=O)c2sccc21 (stereo unspecified)	-
